This passage reports log2 fold change results from the supplement of paper PMC12819154, “High-throughput peptide-centric local stability assay extends protein–ligand identification to membrane proteins, tissues and bacteria” (Nature Structural & Molecular Biology, 2025).

UniProt Q8C4X2, sequence (Q8C4X2 whole entry): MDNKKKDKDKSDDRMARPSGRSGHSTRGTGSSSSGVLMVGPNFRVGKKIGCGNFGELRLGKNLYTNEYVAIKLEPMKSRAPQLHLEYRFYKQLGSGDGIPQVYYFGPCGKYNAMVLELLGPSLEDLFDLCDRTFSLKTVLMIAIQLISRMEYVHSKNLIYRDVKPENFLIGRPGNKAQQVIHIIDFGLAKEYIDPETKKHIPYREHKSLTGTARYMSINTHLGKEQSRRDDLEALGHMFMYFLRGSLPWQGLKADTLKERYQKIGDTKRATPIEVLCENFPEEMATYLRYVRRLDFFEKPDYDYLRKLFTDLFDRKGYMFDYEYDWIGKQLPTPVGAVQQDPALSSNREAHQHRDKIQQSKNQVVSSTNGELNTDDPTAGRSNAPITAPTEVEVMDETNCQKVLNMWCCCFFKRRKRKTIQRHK
UniProt Q99JT2, sequence (Q99JT2 whole entry): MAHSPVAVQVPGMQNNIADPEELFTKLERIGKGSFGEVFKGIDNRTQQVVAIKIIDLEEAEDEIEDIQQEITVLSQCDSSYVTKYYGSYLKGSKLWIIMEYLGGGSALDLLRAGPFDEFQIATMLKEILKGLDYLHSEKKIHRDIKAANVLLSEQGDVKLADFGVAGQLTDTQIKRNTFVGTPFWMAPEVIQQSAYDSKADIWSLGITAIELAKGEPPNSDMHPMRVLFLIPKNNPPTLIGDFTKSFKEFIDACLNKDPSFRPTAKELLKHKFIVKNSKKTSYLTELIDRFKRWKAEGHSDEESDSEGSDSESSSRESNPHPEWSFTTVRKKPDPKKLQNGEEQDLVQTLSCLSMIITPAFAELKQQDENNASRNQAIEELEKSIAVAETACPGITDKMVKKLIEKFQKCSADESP
UniProt Q9EPE9, sequence (Q9EPE9 whole entry): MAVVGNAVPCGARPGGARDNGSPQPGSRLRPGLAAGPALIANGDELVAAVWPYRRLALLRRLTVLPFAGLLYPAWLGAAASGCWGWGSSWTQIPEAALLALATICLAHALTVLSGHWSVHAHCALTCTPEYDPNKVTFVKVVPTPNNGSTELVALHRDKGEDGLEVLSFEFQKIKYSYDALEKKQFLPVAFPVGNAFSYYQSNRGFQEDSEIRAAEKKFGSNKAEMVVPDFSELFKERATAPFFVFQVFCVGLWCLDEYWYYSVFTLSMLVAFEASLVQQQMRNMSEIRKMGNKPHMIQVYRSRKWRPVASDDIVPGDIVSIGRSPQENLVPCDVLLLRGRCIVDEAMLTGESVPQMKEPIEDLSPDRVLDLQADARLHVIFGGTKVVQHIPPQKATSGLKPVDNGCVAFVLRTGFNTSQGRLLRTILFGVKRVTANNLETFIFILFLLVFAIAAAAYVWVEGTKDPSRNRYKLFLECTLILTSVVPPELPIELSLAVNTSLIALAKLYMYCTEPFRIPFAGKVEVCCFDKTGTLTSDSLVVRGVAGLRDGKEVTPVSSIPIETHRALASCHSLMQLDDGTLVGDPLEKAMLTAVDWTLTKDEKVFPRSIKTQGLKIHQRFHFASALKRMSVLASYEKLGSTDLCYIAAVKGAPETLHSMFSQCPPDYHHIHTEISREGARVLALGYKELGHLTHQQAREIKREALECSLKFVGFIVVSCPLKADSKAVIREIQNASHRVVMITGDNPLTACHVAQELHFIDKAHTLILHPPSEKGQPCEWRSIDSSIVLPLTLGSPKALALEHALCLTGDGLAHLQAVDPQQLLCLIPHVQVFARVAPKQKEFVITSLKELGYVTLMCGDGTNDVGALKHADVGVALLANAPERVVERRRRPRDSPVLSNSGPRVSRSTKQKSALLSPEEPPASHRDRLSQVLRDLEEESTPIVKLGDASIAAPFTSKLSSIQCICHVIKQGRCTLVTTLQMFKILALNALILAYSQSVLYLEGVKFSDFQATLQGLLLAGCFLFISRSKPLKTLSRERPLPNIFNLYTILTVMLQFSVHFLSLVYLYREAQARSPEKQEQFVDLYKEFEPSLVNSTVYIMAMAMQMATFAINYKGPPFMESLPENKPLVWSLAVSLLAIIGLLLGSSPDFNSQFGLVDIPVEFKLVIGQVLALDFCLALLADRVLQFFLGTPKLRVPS
UniProt Q91V04, sequence (Q91V04 whole entry): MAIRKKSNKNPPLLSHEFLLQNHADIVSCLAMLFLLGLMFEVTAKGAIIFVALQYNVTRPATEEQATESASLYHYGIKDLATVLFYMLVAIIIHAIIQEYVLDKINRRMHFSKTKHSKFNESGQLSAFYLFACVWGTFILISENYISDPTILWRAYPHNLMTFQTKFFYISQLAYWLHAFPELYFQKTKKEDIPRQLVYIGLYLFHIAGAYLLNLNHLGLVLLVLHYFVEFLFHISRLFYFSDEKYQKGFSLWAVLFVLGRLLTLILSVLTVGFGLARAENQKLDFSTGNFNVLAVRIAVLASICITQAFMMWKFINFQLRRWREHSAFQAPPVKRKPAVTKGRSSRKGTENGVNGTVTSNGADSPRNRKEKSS
UniProt P42932, sequence (P42932 whole entry): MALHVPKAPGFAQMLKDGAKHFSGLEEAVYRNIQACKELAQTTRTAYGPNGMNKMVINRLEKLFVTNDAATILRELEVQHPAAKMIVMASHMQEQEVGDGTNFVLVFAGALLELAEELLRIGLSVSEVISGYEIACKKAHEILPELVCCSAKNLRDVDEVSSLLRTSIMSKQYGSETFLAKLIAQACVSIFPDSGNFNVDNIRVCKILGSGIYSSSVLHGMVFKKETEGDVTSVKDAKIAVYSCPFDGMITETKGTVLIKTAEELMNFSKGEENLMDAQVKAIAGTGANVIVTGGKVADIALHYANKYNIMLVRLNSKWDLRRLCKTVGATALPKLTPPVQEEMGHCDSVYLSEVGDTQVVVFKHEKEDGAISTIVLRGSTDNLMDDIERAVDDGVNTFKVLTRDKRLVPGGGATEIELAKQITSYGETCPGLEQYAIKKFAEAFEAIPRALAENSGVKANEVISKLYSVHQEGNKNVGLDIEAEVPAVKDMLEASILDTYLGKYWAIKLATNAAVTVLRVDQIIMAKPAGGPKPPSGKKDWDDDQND
UniProt P55096, sequence (P55096 whole entry): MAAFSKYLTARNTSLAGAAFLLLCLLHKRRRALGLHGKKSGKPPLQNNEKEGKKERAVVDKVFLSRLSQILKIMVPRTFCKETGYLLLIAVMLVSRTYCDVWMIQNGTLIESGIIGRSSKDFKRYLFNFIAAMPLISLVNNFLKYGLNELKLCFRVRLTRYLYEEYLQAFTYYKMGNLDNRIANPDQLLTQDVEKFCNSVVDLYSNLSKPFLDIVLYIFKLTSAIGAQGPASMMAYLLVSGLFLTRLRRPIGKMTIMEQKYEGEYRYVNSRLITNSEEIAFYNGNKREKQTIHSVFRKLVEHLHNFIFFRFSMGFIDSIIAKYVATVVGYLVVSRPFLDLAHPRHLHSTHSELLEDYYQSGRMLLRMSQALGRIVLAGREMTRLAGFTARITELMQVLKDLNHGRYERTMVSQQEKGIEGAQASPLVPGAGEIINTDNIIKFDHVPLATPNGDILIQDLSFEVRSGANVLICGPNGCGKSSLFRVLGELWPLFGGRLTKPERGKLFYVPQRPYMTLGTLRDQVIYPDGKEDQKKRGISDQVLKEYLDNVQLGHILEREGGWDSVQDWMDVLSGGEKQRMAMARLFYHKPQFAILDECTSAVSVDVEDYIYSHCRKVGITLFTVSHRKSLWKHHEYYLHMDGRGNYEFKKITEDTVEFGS
UniProt Q2NL51, sequence (Q2NL51 whole entry): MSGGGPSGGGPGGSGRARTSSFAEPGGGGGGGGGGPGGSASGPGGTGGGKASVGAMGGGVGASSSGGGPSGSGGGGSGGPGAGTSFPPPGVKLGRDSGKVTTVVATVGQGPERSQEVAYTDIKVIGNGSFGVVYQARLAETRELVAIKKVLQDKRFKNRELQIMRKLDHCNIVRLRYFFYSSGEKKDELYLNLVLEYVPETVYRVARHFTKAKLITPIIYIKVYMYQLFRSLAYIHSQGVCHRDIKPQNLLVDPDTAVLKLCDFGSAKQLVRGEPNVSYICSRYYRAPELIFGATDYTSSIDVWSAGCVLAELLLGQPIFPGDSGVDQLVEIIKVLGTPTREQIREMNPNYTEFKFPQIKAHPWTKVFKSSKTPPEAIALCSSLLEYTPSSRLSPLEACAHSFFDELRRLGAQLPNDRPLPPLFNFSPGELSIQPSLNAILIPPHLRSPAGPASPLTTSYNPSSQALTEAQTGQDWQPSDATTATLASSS
UniProt P28652, sequence (P28652 whole entry): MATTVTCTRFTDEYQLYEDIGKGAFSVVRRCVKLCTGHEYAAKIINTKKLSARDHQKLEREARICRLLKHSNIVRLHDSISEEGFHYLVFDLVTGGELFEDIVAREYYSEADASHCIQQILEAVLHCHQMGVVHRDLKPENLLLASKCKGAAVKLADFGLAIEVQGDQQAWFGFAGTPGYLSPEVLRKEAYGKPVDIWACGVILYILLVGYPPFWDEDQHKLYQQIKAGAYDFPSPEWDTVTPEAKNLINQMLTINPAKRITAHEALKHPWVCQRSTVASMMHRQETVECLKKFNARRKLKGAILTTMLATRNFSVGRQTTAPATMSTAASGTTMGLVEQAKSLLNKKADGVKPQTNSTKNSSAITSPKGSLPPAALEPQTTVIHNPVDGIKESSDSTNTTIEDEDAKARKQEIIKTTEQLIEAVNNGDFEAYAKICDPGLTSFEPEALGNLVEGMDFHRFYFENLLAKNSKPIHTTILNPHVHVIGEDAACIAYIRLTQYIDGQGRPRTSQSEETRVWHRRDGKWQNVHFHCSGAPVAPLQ
UniProt Q9CR62, sequence (Q9CR62 whole entry): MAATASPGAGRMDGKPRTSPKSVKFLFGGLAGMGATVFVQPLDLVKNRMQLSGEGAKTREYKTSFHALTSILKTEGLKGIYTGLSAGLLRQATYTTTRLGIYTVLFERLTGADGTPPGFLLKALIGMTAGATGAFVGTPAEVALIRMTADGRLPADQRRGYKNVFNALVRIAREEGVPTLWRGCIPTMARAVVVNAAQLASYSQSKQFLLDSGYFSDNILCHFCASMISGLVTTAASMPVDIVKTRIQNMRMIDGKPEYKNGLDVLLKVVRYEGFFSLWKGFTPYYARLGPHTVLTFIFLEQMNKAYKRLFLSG

Compound in the test: CN[C@@H]1C[C@H]2O[C@@](C)([C@@H]1OC)n1c3ccccc3c3c4c(c5c6ccccc6n2c5c31)C(=O)NC4 [staurosporine]
The test is described as follows: log2 fold change of tryptic peptide abundance, ligand vs vehicle (limited proteolysis) (log2 ratio); higher = more trypsin-susceptible (destabilized). Conditions: ligand concentration: 20 uM; sample: mouse liver crude lysate; replicate design: treated separately.
On to “UniProt Q61831 (peptide sequence: DLKPSNIVVK, peptide start residue: 151)”, for which the log2 fold change is -1.06. “UniProt P24604 (peptide sequence: ELGSGLFGVVR, peptide start residue: 374)”: the log2 fold change is -0.989. As for “UniProt Q6ZWQ0 (peptide sequence: INDRWQHLFDVIGSR, peptide start residue: 5986)”, the log2 fold change was determined as 0.927. As for “UniProt Q9EPE9 (peptide sequence: EVTPVSSIPIETHR, peptide start residue: 553)”, the log2 fold change is -0.718. Take “UniProt Q8N9S3 (peptide sequence: SPAVLEAER, peptide start residue: 231)”: the log2 fold change worked out at 0.295. For “UniProt P48962 (peptide sequence: MMMQSGRK, peptide start residue: 238)”, the log2 fold change was determined as 0.293.

Turning to “UniProt Q99JT2 (peptide sequence: LADFGVAGQLTDTQIKR, peptide start residue: 156)”, the log2 fold change is -0.843. As for “UniProt P42932 (peptide sequence: AIAGTGANVIVTGGK, peptide start residue: 282)”, the log2 fold change is -0.803.

Turning to “UniProt P55096 (peptide sequence: EKQTIHSVFRK, peptide start residue: 288)”, the log2 fold change was found to be 0.493. Regarding “UniProt P31532 (peptide sequence: KYFQGLLNR, peptide start residue: 81)”, the log2 fold change worked out at 0.505. “UniProt P28652 (peptide sequence: NLINQMLTINPAKR, peptide start residue: 247)”: the log2 fold change was -2.11.

As to “UniProt Q8C4X2 (peptide sequence: DVKPENFLIGRPGNK, peptide start residue: 162)”, the log2 fold change was -1.22. Take “UniProt P05132 (peptide sequence: CGKEFTEF, peptide start residue: 344)”: the log2 fold change worked out at 2.36. To “UniProt Q05020 (peptide sequence: TYPISMDEK, peptide start residue: 59)” belongs 0.537; to “UniProt P10649 (peptide sequence: YIATPIFSK, peptide start residue: 203)”, 0.584. For “UniProt E9Q414 (peptide sequence: LPQQIHHYLNASDWER, peptide start residue: 2117)”, the log2 fold change turned out to be 0.422. In the case of “UniProt Q9CYZ2 (peptide sequence: LGEWNEK, peptide start residue: 113)”, the log2 fold change was found to be 0.397. Consider “UniProt Q9CQU3 (peptide sequence: YIPFTHGK, peptide start residue: 174)”, for which the log2 fold change is 0.278. Consider “UniProt P98154 (peptide sequence: GGDPTHFHTVNVAQPVR, peptide start residue: 89)”, for which the log2 fold change was -1.16.

Take “UniProt Q91V04 (peptide sequence: EHSAFQAPPVKR, peptide start residue: 325)”: the log2 fold change came to 3.7. For “UniProt Q2NL51 (peptide sequence: LCDFGSAK, peptide start residue: 198)”, the log2 fold change was -4.01. For the target “UniProt P52332 (peptide sequence: NVLVESEHQVK, peptide start residue: 1007)”, the log2 fold change is -2.98. Consider “UniProt Q9CR62 (peptide sequence: NGLDVLLK, peptide start residue: 261)”, for which the log2 fold change was found to be 0.377.

For the target “UniProt Q9CZW6 (peptide sequence: GASWLGKR, peptide start residue: 64)”, the log2 fold change was -0.952. “UniProt Q9QZL0 (peptide sequence: DLKPSNILLDPELHAK, peptide start residue: 143)”: the log2 fold change is -1.1. As to “UniProt Q9JHU3 (peptide sequence: HVETGEIVALKK, peptide start residue: 23)”, the log2 fold change was -2.31. Take “UniProt Q3U214 (peptide sequence: YFLEMQDKLER, peptide start residue: 260)”: the log2 fold change was 0.698.
